# Measurements as given in PubChem BioAssay AID1508600 (Functional Genomics Laboratory (NCATS/FGL), 2020).
# Among all 53,000 sequences or so, about 3,700 (7%) were called active. This is one part of a sample in which actives are shown more often than they occur. Unmarked numbers belong to inactive results.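 How the source made its calls: active means gene knockdowns whose robust z-score for IL-1 alpha signal is at least 2 or at most -2, so actives lie on both sides; inactive means the rest.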
# Assay: Components of the Cytosolic LPS Sensing Pathway: Gene Identification via Genome-wide siRNA Screen;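 further: robust z of the log signal after scaling to non-targeting control siRNA wells of the plate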
# Details: RAW264.7 macrophages, IL-1a HTRF, actives lie on both sides, screened at 100 nM (by protocol), cells primed 5 h with Pam3CSK4 first
# Outline: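 Three distinct siRNAs per gene were tested singly at 100 nM in RAW264.7 macrophages. Following Pam3CSK4 priming and 24 hour LipidA transfection, IL-1a secretion was read by HTRF.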
row,Sequence,z-score
1,GGAUCAGAUCUUGUGUGACTT against Trim16,-0.602
2,GCAGGAUGCAGCGAUAGUUTT against Slc2a6,-0.952
3,GCAUUAUAAAAAGGUUCCGTT against Atp2b1,1.81
4,GGAGGCAGUGUUUUGUCAATT against Fgd4,-0.912
5,GGACAAGAACUUAGUGAUGTT against Emc9,0.522
6,GGGCUUUCUCAGAAAAGAATT against Olfr508,-1.29
7,GGAUGACCAGAACUUCAGUTT against Zfp956,2.84 (active)
8,GGUCAUGGUUAUUUUGUUATT against Plekhg2,0.929
9,GGACCUCAGCGAAGACAAUTT against Cd300e,0.114
10,GCCCUAUAUAUCAUUCUAGTT against Rhoa,1.12
11,GCCCUAGUGUCUGAAAAAATT against Sfrp5,0.864
12,GCUAAUACUGAAAUCGAUGTT against Ccdc73,1.02
13,GGAAGUGCUACUUUCUGGGTT against Tmem178,1.74
14,UCCUCCUGUCUUACGUACGTT against Prlhr,2.05 (active)
15,GGCUGUACCAAUCUGACACTT against Pvalb,0.318
16,GCCAUACGAUCUGCAUUUCTT against Zbtb38,-1.85
17,GGCGAAUGGAAGAUAAUGCTT against Stxbp3,-0.233
18,GGACCGUCUGUCCUUUGUCTT against Nectin2,0.618
19,GGAAGACAAUGGUGUGAAATT against Pgm3,-0.74
20,GGCAACUUUGAAGUCUUGATT against Dntt,-0.488
21,GCCGGAUCUAUUAAAGAAATT against Hdac2,0.134
22,GGCAACUUGAUUGUAAACUTT against Zic2,0.795
23,CGAAUUGAAUUCUACGAACTT against Pmm2,0.252

row,Sequence,z-score
1,GGAAUUUGUGGAGAAACUATT against Gabbr1,-0.232
2,GGCAGUAAUAGGAGACCAUTT against Ces1d,2.76 (active)
3,GGACGAUUUAAGGAUUUUUTT against Dcun1d1,-2.4 (active)
4,CCGGGACAUAGAGGAAAUUTT against Cabp1,-0.113
5,GGCAAGGAUAUAAAUUCACTT against Mak,2.47 (active)
6,CCCACCACUAUUUAUAUGATT against Dlg2,-0.17
7,GGAGACUUCAGCACCUUUGTT against C4a,0.455
8,CCUCGAGUGGUUGGAUAAGTT against Vps25,-2 (active)
9,CCUGAUGCACUACUCGUCUTT against Dmbx1,-0.131
10,GCCUUAUCCAUAUCGACUATT against Arrdc1,0.831
11,GGAAAUCGAGCAUGUCUUCTT against Stk32c,2.21 (active)
12,GCACCUUUGAGUGCAACAUTT against Rnf185,-2.37 (active)
13,CCACAAGAUUGUUUCAGAATT against Lingo4,0.216
14,CCUAAUUGAAAUCAGCAGUTT against Hip1r,1.14
15,GCAUCAUUGUCAAUCAUAUTT against Olfr578,-2.25 (active)
16,GCUGAUUGCCUCGGAGAAUTT against Shmt1,-0.0766
17,GGUUAAGUUACUAACCCAGTT against 4931406C07Rik,1.01
18,GGCUCUUGGAUAUUUCCGATT against Nop9,0.342
19,GGACAAAAAAAUAGAAGGATT against Rrbp1,0.344
20,GGUUAAAGGUCAGAUUUAGTT against Dapk2,2.54 (active)
21,GGACGAAGAGGAGAAAGAGTT against Ccdc184,-1.25
22,GGAUGGUCACGGAAGUUCUTT against Lmf2,2.36 (active)
23,GCAGAUCGUGCGGAUCUUGTT against Bcdin3d,2.1 (active)

row,Sequence,z-score
1,GGACAAAAGAUUCUUCAUCTT against Map1b,2.93 (active)
2,GGGCUUUAUUCAUCCACUCTT against 1700067P10Rik,1.52
3,GGAGCAACUAAUGAAGAAATT against Dnajc22,-0.064
4,GGUUAUAAACCAGAAGAGUTT against Mill2,0.807
5,GCAAGCACGGAGAACCAAUTT against Selenoi,-0.212
6,CCCACACAAUUCUCAUGGGTT against Olfr366,0.661
7,GGAACCUACCUCACCUUUGTT against Fscn3,-0.749
8,GGCCAAUAAAGACUGGUUUTT against Rps15,1.69
9,GGCAGUGGAGUGUAUGGAUTT against Popdc2,-0.531
10,CCCACAUUGCUUACCUUUCTT against Zfp523,-0.762
11,GGAGAGUCCAGUUUCCAUUTT against Rnf113a1,1.44
12,GCUAUACGAAGACUUCAGCTT against Hdhd3,0.972
13,GGCUUCGUAGCUUUACAAATT against Abca6,-0.846
14,GGCAGAGAUUGAGAGCAAGTT against Palm,2.28 (active)
15,GGAGCCUAUCGCUUUACUCTT against Vps16,1.18
16,GGGCUAUCGGUUGACAAAUTT against Riok2,1.67
17,GCUGUUUUCUUUCCAUUUCTT against Olfr981,-1.1
18,GGUUGUUUCACCAAUAGUUTT against Idi1,-0.454
19,GGAGCUAUAUUCUCACCCATT against Ptpn1,-2.06 (active)
20,GGAGUUAGAAACUCAUUUUTT against Ppargc1b,1.5
21,GACACCUACUUCAUUGGCCTT against Olfr1245,-1.23
22,GGGUUCUUUUAGGUUGUCATT against Ccdc85a,-0.123
23,GCAGGUUCACGACACCAACTT against Sv2a,-1.35
